# This is one part of a sample in which hits are shown more often than they occur.
# FECH inh = human FECH heme synthesis enzyme inhibition. P22830. purified FECH, Ni-mesoporphyrin absorbance 550 nm. calls only at 10 µM (by protocol). 20,000 tested, 3.3% active. AID 1671448;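 active = enzyme reaction rate more than 3 SD below the solvent-only control wells on the same plate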;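 also: lower slope than DMSO wells means FECH inhibition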
# Target sequence (P22830 whole entry, looked up): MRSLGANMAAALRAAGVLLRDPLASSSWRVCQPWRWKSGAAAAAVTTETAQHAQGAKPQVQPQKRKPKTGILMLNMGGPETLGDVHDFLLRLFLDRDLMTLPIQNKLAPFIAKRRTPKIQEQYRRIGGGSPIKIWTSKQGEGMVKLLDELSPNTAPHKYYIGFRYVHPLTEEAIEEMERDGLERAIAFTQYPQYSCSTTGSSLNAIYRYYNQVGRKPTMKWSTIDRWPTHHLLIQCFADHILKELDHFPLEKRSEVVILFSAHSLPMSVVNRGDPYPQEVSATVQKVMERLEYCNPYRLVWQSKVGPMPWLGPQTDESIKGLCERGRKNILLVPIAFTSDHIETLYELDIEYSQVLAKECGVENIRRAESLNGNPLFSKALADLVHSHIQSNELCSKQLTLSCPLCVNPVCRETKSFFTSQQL
# Active calls of the source: *; i = inactive; + = active, no number.
SMILES,FECH inh
CCCc1nc2nc[nH]n2c(=O)c1NC(=O)Nc1ccc(C)c(F)c1,i
CCOc1ccc(Nc2nc(NCc3ccccc3Cl)nc3c2cnn3-c2ccccc2)cc1,i
O=C(Nc1cccc(Cl)c1)N1CCC(n2cnc3cccnc32)CC1,i
Cc1cc(=O)[nH]c(SCc2nc(-c3ccc(OC(C)C)cc3)oc2C)n1,i
COc1cccc(NCc2cc(=O)n3[nH]c(-c4ccccc4C)nc3n2)c1,+
CCc1cccc(C)c1NC(=O)c1nc2ccccc2n(C)c1=O,i
COc1ccc(C)cc1NC(=O)CN1C(=O)CC(c2ccc(Br)s2)=Nc2ccccc21,i
CCc1cccc(C)c1NS(=O)(=O)c1cc(N2C(=O)CCS2(=O)=O)ccc1C,+
Cn1c(=O)n(CCOc2ccc(F)cc2)c(=O)c2cnc(-c3ccc(Cl)cc3)nc21,i
N[C@@H]1c2ccccc2C2(CCN(C(=O)c3nccc4ccccc34)CC2)[C@H]1O,i
COCCNC(=O)C1(C)Cn2c(cc3ccsc32)C(=O)N1Cc1ccc(OC)cc1 (centres undefined),i
COC(=O)c1sccc1NC(=O)CN1C(=O)CC(c2ccc(Br)s2)=Nc2ccccc21,i
CC(C)(C)c1ccc(S(=O)(=O)NCCn2c(C(F)(F)F)nc3cccnc32)cc1,i
Cc1ccsc1-c1cn(CCCN2CCCC(C(N)=O)C2)nn1 (centres undefined),i
O=C(CN1c2ccc(F)cc2-c2ccccc2S1(=O)=O)Nc1ccccc1Oc1ccccc1,+
O=c1cc(CNc2ccccc2)nc2nc(NCc3ccc(Cl)cc3)[nH]n12,i
CC(=O)NCC1=CCCN(CC(=O)N2CCOc3ccccc32)C1,i
O=C(CN1CCCN(Cc2ccccc2Cl)S1(=O)=O)Nc1cccc(Br)c1,i
CN(Cc1ncc[nH]1)C(=O)c1nc2ccccc2s1,i
COc1ccc(CNS(=O)(=O)c2ccc(C(=O)N(C)C)s2)cc1,i
CN(Cc1csc(-c2cccs2)n1)C(=O)c1ncc[nH]1,i
Cc1cc(C(=O)N2CCC3(CCCO3)CC2)c2c(=O)[nH]c(=O)n(C)c2n1,i
COc1ccccc1NCc1nc2nc3c(c(=O)n2[nH]1)CCC3,i
Cc1ccc(NC(=O)CN2c3ccc(Br)cc3-c3ccccc3S2(=O)=O)cc1,+
CCN1CCN(c2nc(Nc3cccc(C)c3)c3cnn(-c4ccccc4)c3n2)CC1,i
SMILES,FECH inh
CCc1cc(Sc2ccccc2NC(=O)Cc2ccc(OC)cc2)n2nc(C)nc2n1,+
Cc1cc(C)cc(Nc2nc(N3CCC(C)CC3)nc3c2cnn3-c2ccccc2)c1,i
O=c1cc(CNc2ccc(F)cc2)nc2nc(NCc3ccc(F)cc3)[nH]n12,i
Cc1cccc2nc(C(=O)N3CCNCC3C(=O)NC3CC3)cn12 (centres undefined),i
CCOc1ccc(NC(=O)NCCn2c(-c3ccncc3)nc3cccnc32)cc1,i
CN(CCCNC(=O)C1CCCN1c1nnc(N2CCCC2=O)s1)C1CCCCC1 (centres undefined),i
Cc1cc(N2CCCC2)nc(Nc2ccc(NC(=O)COc3ccccc3)cc2)n1,i
Cc1oc(-c2ccc(OC(C)C)cc2)nc1CSc1nc(-c2cccc(Cl)c2)cc(=O)[nH]1,i
CCCNC(=O)NCc1cc(C)cc2c(C)c(CC)[nH]c12,i
Fc1ccc(Cn2ncc3c2CN(c2ncnc4ccsc24)C3)cc1,i
Cc1ccc(C)c(Nc2c(-c3ccc4c(c3)CCCC4)c(=O)c2=O)c1,+
CCc1nc2nc(C)c(NC(=O)Nc3ccc(F)c(Cl)c3)c(=O)n2[nH]1,i
Cc1ccc(NC(=O)CN2CCN(Cc3ccc(F)cc3Cl)S2(=O)=O)cc1,+
O=C(CC(c1ccccc1)c1ccco1)NCc1cnc2ccccn12 (centres undefined),i
O=C(CN1c2ccc(Br)cc2-c2ccccc2S1(=O)=O)Nc1ccc(F)cc1F,i
Cc1ccc(NC(=O)CSc2cc(N3CCCCC3)ncn2)cc1F,i
Cc1ccccc1CN(CCO)Cc1ncc[nH]1,i
Cc1ccc(Cl)cc1NCc1cc(=O)n2[nH]c(-c3ccccc3C)nc2n1,+
CCn1c(C2CCCN(S(=O)(=O)N3CCCC3)C2)n[nH]c1=O (centres undefined),i
CC(C)c1nc(CN2CCC(CNC(=O)C(C)(C)C)CC2)co1,i
CC(C)c1ccc(NC(=O)CN2C(=O)CN(C)C(=O)c3ccccc32)cc1,i
Cc1cccc(CN2CCN(CC(=O)Nc3ccc(C)cc3C)S2(=O)=O)c1,i
CC(C)(C)c1ncc2c(n1)CN(c1nccc(CCC(F)(F)F)n1)C2,i
O=C(c1ccccc1OCc1ccccc1)N1CCOC2(CNCCOC2)C1 (centres undefined),i
O=C(NCc1ccccn1)c1nc[nH]c1C(=O)NCc1cccc(C(F)(F)F)c1,+
SMILES,FECH inh
CCN1C(SCC(=O)N2CCN(c3ccccc3)CC2)=NS(=O)(=O)c2ccccc21,+
CCN(CCO)c1nc(Nc2ccc(C)cc2)c2cnn(-c3ccccc3)c2n1,i
Cc1cccc(CN(Cc2ccccc2)Cc2ncc[nH]2)n1,i
c1ccc(-c2ncn(CC3CCCO3)c2-c2ccc(-n3cncn3)cc2)cc1 (centres undefined),i
Cc1cc(C)cc(NC(=O)C2CCCN2C(=O)c2ccc(-c3noc(C)n3)cc2)c1 (centres undefined),i
Cc1ccc(Cn2c(CNC(=O)c3cccs3)nc3cccnc32)cc1,i
O=S(=O)(Nc1nc2n(n1)C(c1ccccc1)C=C(c1ccccc1)N2)c1ccc(Cl)cc1 (centres undefined),i
O=C(Nc1nc2n(n1)C(c1ccc(Cl)cc1)C=C(c1ccccc1)N2)c1ccccc1Cl (centres undefined),i
COCCn1ccnc1CN1CCc2[nH]cnc2C1c1ccccn1 (centres undefined),i
CCC(=O)Nc1nc2n(n1)C(c1c(F)cccc1Cl)C=C(c1ccccc1)N2 (centres undefined),+
CCCc1c(C)nc2ncnn2c1Sc1ccc(NC(=O)c2cccc(Cl)c2)cc1,+
COc1ncccc1C1CC(=O)Nc2cc3c(cc21)oc(=O)n3C (centres undefined),i
Cc1cc(N2CCCC2)nc(Nc2ccc(NC(=O)C3CCCO3)cc2)n1 (centres undefined),i
O=C(c1cc(-c2ccccc2)n[nH]1)N(Cc1nccs1)C1CC1,i
CC(C)c1ccc2c(c1)-c1ccccc1S(=O)(=O)N2CC(=O)NCc1ccccn1,+
CCN(CC)c1ncc(NS(=O)(=O)c2ccccc2)cc1C(=O)O,i
Cc1ccc(N2C(=O)N(Cc3cc(F)cc(F)c3)c3ccccc3S2(=O)=O)cc1,+
COc1cc(Nc2cc(-n3nc(C)cc3C)ncn2)cc(OC)c1,+
COc1ccc(CNc2nc3nc(CNc4ccccc4Cl)cc(=O)n3[nH]2)cc1,i
COc1ccc(OCc2nc(C(=O)N3CC4(C)CN(C)CC(C)(C3)C4)co2)cc1,+
C=Cc1ccc(Cn2c(=O)c3cnc(-c4ccc(OC)cc4)nc3n(CC)c2=O)cc1,i
CC(=O)OCc1c(C)cc(C)c(CN(C)C(C)c2ccon2)c1C (centres undefined),i
NS(=O)(=O)c1ccc(NC(=O)c2c(-c3ccccc3)c(-c3ccccc3)n[nH]c2=O)cc1,i
CC(C)CC(=O)Nc1nc2n(n1)C(c1ccccc1Cl)C=C(c1ccccc1)N2 (centres undefined),i
CCc1cc(CN(C)C2CCN(C(=O)c3ccccn3)CC2)on1,i
CCOC(=O)c1ccc(NC(=O)CN2CCCN(Cc3cccc(F)c3)S2(=O)=O)cc1,i
COc1cccc(C(=O)Oc2ccc(Nc3cc(C)nc4nc(-c5cccnc5)nn34)cc2)c1,i

# Source: PubChem BioAssay (Corson Lab, School of Medicine, Indiana University)
